Source: paper PMC5540273 (PLoS ONE, 2017)

The compounds below were run on DYRK1B. Conditions: concentration: 1 μM, replicates: in singlicate; n = 1.
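Also: KINOMEscan kinase panel screen.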

Structure (SMILES) | %Inh [%]
COc1cc2c(cc1OCCN1CCNCC1)ncc1c3ccc(C#N)cc3[nH]c21 | 63
CN(c1ccc(NC(=O)Nc2cc(C(F)(F)F)ccc2F)cc1)c1ccnc(Nc2ccc(S(N)(=O)=O)cc2)n1 [GW809893] | 10
COc1ccc(Nc2nccc(N3CCC(NC(=O)Nc4cccc(OC)c4)C3)n2)cc1 (centres unmarked) [GSK1379742] | 0
COc1cccc(-c2ccc3c(NC(=O)C4CC4)n[nH]c3n2)c1 [SB-710903] | 0
CNC(=O)c1ccccc1Nc1nc(Nc2ccc(N3CCOCC3)cc2)ncc1Cl.Cl [GSK1576028] | 100
O=C(NC1CCN(c2ccnc(Nc3ccc(F)cc3)n2)C1)c1cc2ccccc2s1 (centres unmarked) [GSK1379716] | 14
O=C(Nc1cccc(Oc2ccc3nc(NC(=O)C4CC4)cn3n2)c1)c1ccccc1C(F)(F)F | 12
Cl.c1ccc(-c2ccc3c(Nc4ccc5[nH]ncc5c4)ccnc3c2)nc1 [GW440137] | 31
Cl.Cl.NCC(NC(=O)c1cc(-c2ccccc2)c(-c2ccnc3[nH]ccc23)s1)c1ccccc1 (centres unmarked) [GSK1321561] | 100
C[C@@H](Oc1cc(-n2cnc3cc(-c4ccnc(NCCS(C)(=O)=O)c4)ccc32)sc1C(N)=O)c1ccccc1Cl [GSK907232] | 0
O=C(Nc1cccc(-c2nn3ccccc3c2-c2ccnc(Nc3cccc(F)c3)n2)c1)c1c(F)ccc(F)c1Cl [GSK357952] | 0
Cc1occc1-c1ncc(OC[C@@H](N)Cc2c[nH]c3ccccc23)cc1-c1ccc2[nH]nc(C)c2c1.O=C(O)C(F)(F)F [GSK682037] | 0
CCc1ccc(-c2ccc3c(c2)-c2c(cnn2C)S(=O)(=O)N3C)cc1 | 3
O=c1[nH]cc(-c2ccc(N3CCOCC3)cc2)c2sc(-c3cn[nH]c3)cc12 [GSK2276055] | 100
Cc1cccc(NC(=O)Nc2ccc(Oc3ncnc4ccn(C)c34)cc2)c1 | 9
CC(C)(C)c1ccc2nccc(Nc3cccc(O)c3)c2c1 [GW856795] | 48

Structure (SMILES) | %Inh [%]
COc1cc(Nc2nccc(-c3c(-c4cccc(NC(=O)c5c(F)cccc5F)c4)nn4ccccc34)n2)cc(OC)c1OC [GSK323521] | 0
CCn1c(-c2nonc2N)nc2c(C#CC(C)(C)O)ncc(OCCCCN)c21.O=C(O)C(F)(F)F.O=C(O)C(F)(F)F [GSK507274] | 0
O=C(Nc1cccc(-c2nn3ncccc3c2-c2ccnc(Nc3ccccc3)n2)c1)c1c(F)cccc1F [GSK198271] | 100
Cn1cc(-c2ccc3c(c2)CCN3C(=O)Cc2cccc(Cl)c2)c2c(N)ncnc21 [GSK2606590] | 0
CN1CCN(Cc2cccc(-c3ccc4c(Nc5ccc(Oc6ccccc6)cc5)ccnc4c3)c2)CC1 [GW578342] | 13
Oc1cc(Nc2ccnc3cc(I)ccc23)ccc1F [GW552771] | 0
CCCCc1nn2ncccc2c1-c1ccnc(Nc2ccc(N3CCN(C)CC3)cc2)n1 [GW684941] | 20
O=C(Nc1n[nH]c2cc(-c3ccoc3)ccc12)C1CC1 [SB-738481] | 23
COc1cccc(C2=C(Nc3ccc(Cl)c(C(=O)O)c3)C(=O)NC2=O)c1 [SB-390769] | 100
CCS(=O)(=O)c1ccc(OC)c(Nc2nccc(-c3c(-c4cccc(NC(=O)c5c(F)cccc5F)c4)nn4ncccc34)n2)c1 [GSK326180] | 0
Nc1ncc(-c2cccnc2)c2scc(-c3ccc4c(c3)CCN4C(=O)Cc3ccccc3)c12 [GSK683281] | 27
Cc1ccc(C(=O)N2CC[C@@H](O)C2)cc1-n1c(C)cc(OCc2ccc(F)cc2F)c(Br)c1=O | 0
CC(=O)Nc1nc2cnc(Nc3cc(NC(=O)c4cccc(C5(C#N)CC5)c4Cl)ccc3C)nc2s1 | 67
COc1cc(Nc2nccc(N3CCC(NC(=O)c4cc5ccccc5s4)C3)n2)cc(OC)c1OC (centres unmarked) [GSK1379760] | 33
Cc1ccc(C(=O)Nc2ccc(Nc3ccnc4cc(-c5nccs5)ccc34)cc2O)cc1.Cl [GW494702] | 0
Cc1ccc(C)c(NC(=O)NC2CCN(c3ccnc(Nc4ccc(F)cc4)n3)C2)c1 (centres unmarked) [GSK1379720] | 0
